Test results from PubChem BioAssay.
Activity calls are given as the source filed them. Unless noted, the rule behind the calls is not given here.

How the values were obtained:
[1] = anti-His antibody binders, primary screen, artefact control for SMM control protein annotation, biochemical, small-molecule microarray, 635 nm fluorescence (AID 1128); settings: anti-His Alexa647 antibody binding, higher = more signal;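 note: score merges feature fluorescence with signal-to-noise for each printed compound spot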
[2] = system: Human papillomavirus type 1a E7 protein (residues 1-88); assay: HPV1a E7 small-molecule binders, primary screen, biochemical, small-molecule microarray, residues 1-88, 635 nm (AID 1129); settings: small-molecule microarray binding, fluorescence 635 nm; higher = more signal
[3] = molecular target: Focal adhesion kinase 1 (Homo sapiens) (UniProt Q05397); assay: small-molecule microarray binders of FAK, primary screen, biochemical, 635/667 nm fluorescence, BSA, DTT (AID 1130); settings: PTK2 binding, 635 nm fluorescence, higher = more signal;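 note: composite of spot emission at 667 nm and signal to noise over triplicate slides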
[4] = system: Fibrinogen (Alexa647-labelled); assay: fibrinogen binders on compound microarrays, profiling panel, artefact control for SMM control-protein annotation, biochemical, small-molecule microarray, 635/667 nm fluorescence (AID 1131); settings: fibrinogen-A647 binding fluorescence, higher = more signal;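 note: z-score merges 667 nm fluorescence with per-spot signal-to-noise over triplicate slides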
[5] = molecular target: Follistatin (Homo sapiens) (UniProt P19883); assay: follistatin binders on small-molecule microarrays, primary screen, biochemical, small-molecule microarray, 635/667 nm fluorescence (AID 1132); settings: FST binding, 635 nm fluorescence, higher = more signal
[6] = molecular target: Fibroblast growth factor 2 (Homo sapiens) (UniProt P09038); assay: FGF2 binders on small-molecule microarrays, primary screen, biochemical, small-molecule microarray, 635/667 nm fluorescence (AID 1133); settings: small-molecule microarray binding, FGF2, fluorescence 635/667; higher = more signal
[7] = mitochondrial membrane potential change in A549 cells, profiling panel, cell-based, JC-1 fluorescence, basal, 24 h, 100 nL (AID 1138); settings: higher = more signal;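 note: A549 lung adenocarcinoma cells under basal conditions with no added stimulus; test concentration not given here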
[8] = system: Lefty1; assay: Lefty1 binders on small-molecule microarrays, primary screen, biochemical, small-molecule microarray, 635/667 nm fluorescence (AID 1139); settings: small-molecule microarray binding, fluorescence 635/667; higher = more signal
[9] = system: wheat germ agglutinin (Triticum aestivum), Alexa647-labelled; assay: wheat germ agglutinin binders on compound microarrays, profiling panel, artefact control for SMM control-protein annotation, biochemical, small-molecule microarray, 635/667 nm fluorescence (AID 1140); settings: WGA-A647 binding, 635 nm fluorescence, higher = more signal;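 note: score merges 667 nm feature emission with signal to noise over triplicate slides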
[10] = molecular target: Luciferin 4-monooxygenase (Photinus pyralis) (UniProt P08659); assay: firefly luciferase enzyme inhibitors, primary screen, biochemical, luminescence, purified enzyme, 2006 set (AID 1141); settings: SteadyGlo luminescence, 30 min, higher = more signal, called active from +8 up or from −8 down;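 note: cell-free assay with purified firefly luciferase at 100 ng per well in PBS; test concentration not given here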
[11] = system: Wnt5a (protein binding on small-molecule microarray); assay: Wnt5a binders on small-molecule microarray, primary screen, biophysical, 635/667 nm fluorescence (AID 1142); settings: 635 nm fluorescence, higher = more signal;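 note: fluorescence read at 667 nm with signal to noise per printed feature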
[12] = cell viability in Huh7 cells, primary screen, cytotoxicity control for HCV replication inhibitor project, CellTiter-Glo luminescence, basal, 48 h (AID 1143); settings: Huh7 HCV replicon, higher = more signal, called active from +8 up or from −8 down;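 note: Huh7 hepatoma cells carrying a hepatitis C replication reporter with no stimulus; test concentration not given here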
[13] = P. aeruginosa biofilm formation inhibitors, primary screen, PAO1 strain, BacTiter-Glo luminescence, LB-PBS (AID 1144); settings: 12 h, higher = more signal
[14] = CREB reporter modulators without forskolin, primary screen, cell-based, PC12, CRE-LacZ reporter, unstimulated (AID 1145); settings: no forskolin, luminescence, 4.5 h, higher = more signal, called active from +8 up or from −8 down
[15] = CREB reporter modulators under forskolin, primary screen, cell-based, PC12, CRE-LacZ reporter, forskolin-stimulated (AID 1146); settings: luminescence, 4.5 h, higher = more signal, called active from +8 up or from −8 down;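 note: PC12 cells with 6xCRE LacZ reporter stimulated by forskolin 10 µM; beta-galactosidase reporter signal reflecting CREB driven transcription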
[16] = molecular target: Streptavidin (Streptomyces avidinii) (UniProt P22629); assay: streptavidin binders on small-molecule microarray, primary screen, artefact control for SMM compound annotation, biophysical, 635/667 nm fluorescence (AID 1147); settings: streptavidin binding, higher = more signal;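 note: signal reflects streptavidin binding to arrayed compounds as a control protein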
[17] = small-molecule binders of probe aInhba, primary screen, biochemical, small-molecule microarray, 635/667 nm fluorescence (AID 1148); settings: higher = more signal;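 note: score merges 667nm spot fluorescence with signal-to-noise for antibody binding to printed compounds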
[18] = molecular target: Torsin-1A (Homo sapiens) (UniProt O14656); assay: torsin A binders from cell lysate, primary screen, small-molecule microarray, wild-type, 635/667 nm (AID 1149); settings: COS7 hTOR1A-WT lysate, 635 nm fluorescence, higher = more signal
[19] = molecular target: Torsin-1A (Homo sapiens) (UniProt O14656); assay: small-molecule binders of mutant TOR1A in lysate, primary screen, cell lysate, small-molecule microarray, COS7 lysate, 635/667 nm fluorescence (AID 1150); settings: COS7 hTOR1A mutant lysate, 635 nm fluorescence, higher = more signal;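 note: score pools 667 nm emission and signal to noise measuring lysate protein binding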
[20] = system: Sonic hedgehog protein (Shh); assay: small-molecule binders of Shh protein, primary screen, biochemical, small-molecule microarray, 635/667 nm fluorescence (AID 1151); settings: small-molecule microarray binding, 635 nm fluorescence; higher = more signal;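 note: Shh protein binding to compounds spotted on small-molecule microarray slides; score combines spot fluorescence intensity with signal-to-noise across triplicate slides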

Torsin-1A (Homo sapiens), sequence (O14656 whole entry, looked up): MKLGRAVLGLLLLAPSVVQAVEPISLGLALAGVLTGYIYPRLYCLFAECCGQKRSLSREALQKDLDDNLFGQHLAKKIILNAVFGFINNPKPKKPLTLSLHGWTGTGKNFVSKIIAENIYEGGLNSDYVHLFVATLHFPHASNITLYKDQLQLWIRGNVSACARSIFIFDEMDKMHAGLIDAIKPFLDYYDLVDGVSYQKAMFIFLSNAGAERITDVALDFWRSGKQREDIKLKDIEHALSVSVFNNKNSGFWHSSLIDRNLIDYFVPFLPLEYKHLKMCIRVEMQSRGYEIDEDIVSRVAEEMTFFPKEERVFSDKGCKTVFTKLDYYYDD
Fibroblast growth factor 2 (Homo sapiens), sequence (P09038 whole entry, looked up): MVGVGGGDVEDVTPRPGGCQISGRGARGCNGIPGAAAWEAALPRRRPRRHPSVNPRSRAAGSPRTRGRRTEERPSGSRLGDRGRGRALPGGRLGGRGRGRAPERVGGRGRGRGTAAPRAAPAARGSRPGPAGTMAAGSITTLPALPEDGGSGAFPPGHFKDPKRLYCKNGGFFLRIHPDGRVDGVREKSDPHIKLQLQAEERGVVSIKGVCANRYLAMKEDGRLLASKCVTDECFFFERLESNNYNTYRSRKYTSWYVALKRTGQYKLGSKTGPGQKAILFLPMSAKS
Follistatin (Homo sapiens), sequence (P19883 whole entry, looked up): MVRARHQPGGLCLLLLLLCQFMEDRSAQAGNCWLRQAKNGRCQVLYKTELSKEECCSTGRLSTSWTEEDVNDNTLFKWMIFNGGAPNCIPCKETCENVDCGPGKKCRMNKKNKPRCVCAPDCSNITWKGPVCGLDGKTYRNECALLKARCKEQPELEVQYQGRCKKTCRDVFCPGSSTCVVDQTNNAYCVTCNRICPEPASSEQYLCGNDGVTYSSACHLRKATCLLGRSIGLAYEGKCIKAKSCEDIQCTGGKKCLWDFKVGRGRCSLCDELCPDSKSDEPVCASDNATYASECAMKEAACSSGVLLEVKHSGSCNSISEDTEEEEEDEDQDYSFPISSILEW
Focal adhesion kinase 1 (Homo sapiens), sequence (Q05397 whole entry, looked up): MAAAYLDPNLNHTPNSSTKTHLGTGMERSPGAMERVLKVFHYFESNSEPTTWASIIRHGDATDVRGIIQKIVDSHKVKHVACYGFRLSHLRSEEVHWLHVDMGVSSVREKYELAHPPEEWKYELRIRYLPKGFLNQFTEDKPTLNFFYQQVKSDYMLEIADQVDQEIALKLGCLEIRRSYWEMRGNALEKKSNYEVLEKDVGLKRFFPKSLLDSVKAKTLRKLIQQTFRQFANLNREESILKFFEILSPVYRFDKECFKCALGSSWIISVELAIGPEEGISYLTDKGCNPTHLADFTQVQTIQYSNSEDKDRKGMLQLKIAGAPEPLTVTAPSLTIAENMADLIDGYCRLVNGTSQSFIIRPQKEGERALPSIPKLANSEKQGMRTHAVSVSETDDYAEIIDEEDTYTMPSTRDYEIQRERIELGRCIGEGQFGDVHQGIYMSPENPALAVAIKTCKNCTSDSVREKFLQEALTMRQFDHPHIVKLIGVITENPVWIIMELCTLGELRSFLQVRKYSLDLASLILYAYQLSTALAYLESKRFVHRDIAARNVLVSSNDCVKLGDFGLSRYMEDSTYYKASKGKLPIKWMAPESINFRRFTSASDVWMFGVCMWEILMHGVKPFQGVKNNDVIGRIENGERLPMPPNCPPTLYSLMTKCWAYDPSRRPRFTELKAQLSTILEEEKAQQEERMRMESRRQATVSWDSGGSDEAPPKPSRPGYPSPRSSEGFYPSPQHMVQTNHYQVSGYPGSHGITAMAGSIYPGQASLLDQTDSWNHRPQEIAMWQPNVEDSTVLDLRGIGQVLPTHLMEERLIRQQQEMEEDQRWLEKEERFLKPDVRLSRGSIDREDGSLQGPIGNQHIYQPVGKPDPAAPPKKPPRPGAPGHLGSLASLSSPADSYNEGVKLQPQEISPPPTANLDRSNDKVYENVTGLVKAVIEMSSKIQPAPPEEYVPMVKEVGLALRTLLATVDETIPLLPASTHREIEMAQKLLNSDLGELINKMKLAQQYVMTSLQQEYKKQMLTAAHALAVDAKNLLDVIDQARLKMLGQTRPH
Luciferin 4-monooxygenase (Photinus pyralis), sequence (P08659 whole entry, looked up): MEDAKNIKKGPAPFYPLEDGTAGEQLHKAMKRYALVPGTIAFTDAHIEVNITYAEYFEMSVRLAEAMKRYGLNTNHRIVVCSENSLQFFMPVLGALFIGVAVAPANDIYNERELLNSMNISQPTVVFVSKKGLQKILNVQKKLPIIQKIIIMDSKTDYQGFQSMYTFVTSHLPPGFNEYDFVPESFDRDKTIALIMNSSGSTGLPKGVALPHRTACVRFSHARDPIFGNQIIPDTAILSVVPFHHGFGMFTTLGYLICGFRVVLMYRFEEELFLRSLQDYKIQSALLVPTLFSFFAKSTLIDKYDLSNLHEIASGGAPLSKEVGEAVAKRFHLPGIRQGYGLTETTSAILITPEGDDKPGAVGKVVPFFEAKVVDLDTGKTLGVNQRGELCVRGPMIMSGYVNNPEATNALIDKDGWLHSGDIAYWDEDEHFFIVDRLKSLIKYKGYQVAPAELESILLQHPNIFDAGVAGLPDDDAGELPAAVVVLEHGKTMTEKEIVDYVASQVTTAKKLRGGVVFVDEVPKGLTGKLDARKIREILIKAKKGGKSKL
Streptavidin (Streptomyces avidinii), sequence (P22629 whole entry, looked up): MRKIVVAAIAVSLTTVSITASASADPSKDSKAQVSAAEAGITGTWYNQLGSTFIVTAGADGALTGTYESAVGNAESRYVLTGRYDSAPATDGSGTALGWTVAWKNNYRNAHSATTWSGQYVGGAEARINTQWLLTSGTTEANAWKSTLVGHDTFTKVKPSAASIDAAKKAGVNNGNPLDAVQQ

Compound	composite z-score [1]	composite z-score [2]	composite z-score [3]	composite z-score [4]	composite z-score [5]	composite z-score [6]	z-score [7]	composite z-score [8]	composite z-score [9]	z-score [10]	composite z-score [11]	z-score [12]	z-score [13]	z-score [14]	z-score [15]	composite z-score [16]	composite z-score [17]	composite z-score [18]	composite z-score [19]	composite z-score [20]
CC(C)N1CC=CC23O[C@@H]4C=CCOC(=O)[C@@H]4[C@H]2C(=O)N(C(C)CO)[C@@H]3C1=O (stereo not given in full)	-0.221	-0.915	-0.202	-0.179	-0.901	-0.678	-0.374	-0.941	-0.158	0.169 (inactive)	-0.517	0.394 (inactive)	0.995 (inactive)	-0.619 (inactive)	-0.544 (inactive)	-0.23	-0.161	-1.33	-1.43	-0.753
O=C(N1CCCCC1)[C@@]1(Cc2ccccc2)COC(c2ccc(OCCCO)cc2)=N1	1.85	1.2	0.195	0.96	0.475	1.3	1.22	-0.211	1.12	-0.117 (inactive)	1.03	-2.49 (inactive)	0.496 (inactive)	-0.128 (inactive)	-0.628 (inactive)	0.85	0.322	0.442	0.67	0.934
Cc1ccc(S[C@]2(C(=O)O)CC(=O)N(Cc3ccccc3Cl)[C@@H]2c2ccc(CO)cc2)cc1	-0.24	-0.558	-0.299	-0.271	-0.83	-0.26	-0.939	-1.26	0.478	-0.999 (inactive)	0.0044	-1.55 (inactive)	0.596 (inactive)	0.441 (inactive)	1.27 (inactive)	-0.868	-0.0791	-0.951	0.822	-0.259
CCOC(=O)C[C@H]1[C@H](OC(=O)Cc2ccc3c(c2)OCO3)[C@@H](NC(=O)C2CCCCC2)c2cc(OCCCO)ccc2N1C(=O)c1ccc2ccccc2n1	0.0779	0.684	0.309	0.581	1.39	1.71	-0.678	0.816	-0.176	0.862 (inactive)	0.305	-3.34 (inactive)	-0.273 (inactive)	6.45 (inactive)	0.871 (inactive)	0.658	-0.0361	0.392	0.172	1.39
Cc1ccc(S[C@]2(C(=O)NCC(C)C)CC(=O)N(Cc3ccccc3Cl)[C@@H]2c2ccc(CO)cc2I)cc1	0.231	0.132	-0.47	0.137	-0.142	-0.131	-0.204	-0.7	0.231	0.272 (inactive)	-0.296	-0.521 (inactive)	-0.505 (inactive)	-0.904 (inactive)	0.442 (inactive)	-0.942	-0.176	-0.276	-0.682	0.196
COc1ccc([Si](C)(C)[C@@H]2[C@@H](CCO)O[C@]3(C(=O)N(Cc4cccc(N5C(=O)c6cccc7cccc5c67)c4)c4ccccc43)[C@H]2C)cc1	1.06	0.848	-0.123	0.136	0.004	-0.0148	-0.43	0.626	0.0034	-0.508 (inactive)	-0.101	-5.93 (inactive)	0.568 (inactive)	7.33 (inactive)	-0.24 (inactive)	-0.138	-0.128	-0.516	-0.252	0.552
C=CCNC(=O)[C@H]1[C@@H]2C(=O)O[C@@H](c3ccccc3)[C@@H](c3ccccc3)N2[C@@H](c2ccccc2OCCO)[C@]12C(=O)N(C(=O)OCCOC)c1ccc(C#CC3=CCCCC3)cc12	0.108	1.24	0.369	0.975	1.21	0.685	-0.295	0.885	0.993	-1.48 (inactive)	0.356	-4.73 (inactive)	1.37 (inactive)	-0.333 (inactive)	0.371 (inactive)	1.08	0.423	1.02	0.798	0.826
COCCOC(=O)N1C(=O)[C@@]2(c3cc(C#Cc4ccc(OC)cc4)ccc31)[C@H](C(=O)N1CCN(c3ncccn3)CC1)[C@H]1C(=O)O[C@H](c3ccccc3)[C@H](c3ccccc3)N1[C@@H]2c1ccccc1OCCO	2.03	1.14	0.364	-0.118	0.579	0.238	-0.94	0.305	0.701	0.223 (inactive)	-0.0175	-0.651 (inactive)	-1.1 (inactive)	-0.467 (inactive)	-0.638 (inactive)	0.103	-0.215	0.236	0.0863	1.01
O=C1C2C=CC(C(O)c3cc(C(F)(F)F)cc(C(F)(F)F)c3)N(Nc3ccc([N+](=O)[O-])cc3)C2C(=O)N1c1ccccc1 (stereo not given)	0.338	1.24	0.681	1.02	1.05	0.4	-0.953	0.953	0.599	0.833 (inactive)	0.553	-4.58 (inactive)	-0.0376 (inactive)	1.63 (inactive)	-0.303 (inactive)	1.02	0.358	0.621	0.428	0.74
